Compound activity: PubChem, several laboratories
A selection: hits, their analogues and other compounds. The true share with any hit is near 3.6%.
HSF-1 act: increases HSF-1 driven luciferase reporter signal; NIH3T3-HGL HSF-1 luciferase reporter, MG132, 8 h; 100% = twice DMSO control signal; activation, % at 9 µM; hit rate 1.7% among 300,000; AID 504408;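 active means mean replicate activation of at least 50% with a set share of replicates each reaching 50%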;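 further: 0% = median of the neutral control wells and 100% = twice that signal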
LGR2 inh: Drosophila LGR2 receptor signaling inhibition | HEK293 LGR2, CRE-luciferase, bursicon-stimulated, 4 h | inhibition, % at 9.99 µM | hit rate 0.35% among 380,000;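 active means drop in luminescence signal, shown as inhibition above about 50% in the replicate tests, limit read from the data, passing the limit was not always enough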;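 further: agonist challenge used bursicon conditioned medium at about half maximal strength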
TWEAK-Fn14 inh: blocks TWEAK-Fn14 interaction in a reporter cell assay. hit rate 2% among 360,000. inhibition, % at 10 µM. TWEAK-stimulated Fn14 reporter cells, luciferase luminescence, 8 h; in the data active means inhibition above about 50%
HSF1 inh: HSF1 inhibition; NIH3T3-HGL HSE-luciferase, MG132-induced, luminescence 8 h; active compounds read low; activity change, negative = inhibition, % at 7.5 µM (by protocol); hit rate 0.77% among 300,000;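 active means more than half of replicate wells show activity change below -50%, luminescence cut by over half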;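 further: luciferase reports HSF-1 transcriptional activity via heat shock element; 0% = median of DMSO wells and -100% = zero luminescence signal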
LMP1 NFkB inh: Epstein-Barr LMP1 NF-kappaB reporter inhibition | LMP1-induced NF-kappaB luciferase reporter cells, luminescence | inhibition, % at 12.5 µM | hit rate 0.69% among 350,000 | AID 504558; in the data active means inhibition above about 41%;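 further: 0% = neutral control wells and 100% = reference inhibitor control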
TROY signal inh: blocks TROY-dependent signaling in reporter cells; Q293 LMP1-TROYcd NF-kB luciferase reporter, 4 h; AID 1347056; inhibition, % at 10 µM; hit rate 0.98% among 360,000;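 active means compounds whose plate-normalised and pattern-corrected inhibition of the luciferase reporter signal at the single screening dose is 50% or more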
Numbers without * were called inactive; . = no result given.

SMILES	HSF-1 act	LGR2 inh	TWEAK-Fn14 inh	HSF1 inh	LMP1 NFkB inh	TROY signal inh
Cc1ccc(SCC2(O)CCN(S(=O)(=O)c3ccc(Cl)cc3)CC2)cc1	8.7	.	29.6	-10.5	2.7	15.0
COc1ccc(S(=O)(=O)NCc2ccccn2)cc1	-3.3	-1.3	-2.2	-2.2	4.0	-19.6
O=C(CNC(=O)/C(=C\c1ccccc1)NC(=O)c1ccc(Br)cc1)OCc1ccccc1	-10.9	.	73.0*	-3.6	9.7	.
CC(C)(C)NS(=O)(=O)c1ccc2[nH]c3c(c2c1)CCCCC3	14.8	-3.8	20.8	17.1	1.1	4.5
O=C(c1ccco1)N1CCN(S(=O)(=O)/C=C/c2ccccc2)CC1	-68.5	-11.4	-10.0	-58.9*	49.2*	6.0
Oc1ccc(CN2CCN(c3ccccc3)CC2)c2cccnc12	-2.0	17.8	-53.1	0.0	19.0	20.2
Cc1nc2ccccc2cc1OCc1ccccc1	11.1	-21.8	25.6	14.2	-3.5	-4.8
COc1ccc(-c2[nH]c(-c3ccc(C(=O)O)cc3)nc2-c2ccccc2)cc1	8.6	.	3.6	3.4	-1.6	-19.2
CCc1ccc(NC(=O)c2cc(C)on2)cc1	58.2*	5.2	31.8	20.5	11.2	-22.2
Cc1cc(-c2ccc(C)c(S(=O)(=O)NCc3ccc(Br)cc3)c2)on1	-21.3	14.6	64.7*	-11.5	9.8	31.9
COc1ccc2nc(NC(=O)c3ccccc3F)sc2c1	41.3	63.1*	46.7	28.9	-18.9	-23.8
CCCC(=O)NC(c1ccc(C)cc1)c1ccc2cccnc2c1O (stereo unspecified)	-4.3	.	-4.6	-2.4	62.5*	19.2
O=C(Nc1ccc2c(c1)OCO2)c1ccccc1	58.1*	-61.8	9.2	20.5	-23.1	-25.6
CCOc1ccc(C(C(=O)NCC2CCCO2)N(C(=O)c2snc(C(N)=O)c2N)c2ccccc2F)cc1 (stereo unspecified)	14.3	1.9	57.1*	8.3	-3.4	15.1
O=C(O)CN1C(=O)NC2(CCc3ccccc32)C1=O (stereo unspecified)	6.1	3.8	-9.1	0.7	-2.9	10.2
C[C@@H]1CN([C@@H](C)CO)C(=O)Cc2cc(NS(=O)(=O)c3ccc(Cl)cc3)ccc2O[C@H]1CN(C)CC1CC1	.	4.0	.	.	.	.
CC(=O)OC1COC(N2CCc3ccccc32)C(OC(C)=O)C1OC(C)=O (stereo unspecified)	3.4	2.6	61.1*	-5.2	3.0	2.4
CCCCNC(=O)O[C@@H]1C[C@H]2CCCC(=O)N3CC[C@@H](C1)[C@@H]23	-5.2	-3.7	-0.5	-5.0	-7.3	-16.8
O=C(C[C@@H]1CC[C@H]2[C@@H](COC[C@@H](O)CN2C(=O)c2cnccn2)O1)NCc1ccc(Oc2ccccc2)cc1	.	9.6	.	.	.	.
CCN1C(=O)/C(=C/C=C2/SCCN2C)SC1=S	-12.1	.	67.8*	-1.6	9.0	29.0
C[C@H](CO)N1C[C@H](C)[C@@H](CN(C)C(=O)Nc2ccc(F)cc2)Oc2ccc(NS(=O)(=O)c3ccc(F)cc3)cc2C1=O	.	3.2	.	.	.	.
O=C(O)c1cc2c(s1)-c1ccccc1CC2	4.2	4.9	8.5	-0.4	10.0	7.9
CC1(C)Cc2c(sc(NC(=O)COc3ccc(Cl)cc3)c2C#N)C(C)(C)N1	-0.1	.	101.1*	-0.3	-9.6	-21.4
CN(C)c1ccc(/C=C(\Cl)c2nc3ccccc3s2)cc1	.	.	91.5*	.	3.4	73.1*
O=S(=O)(Nc1ccc(-n2cccc2)cc1)c1ccc(F)cc1	6.7	12.6	9.2	1.6	-2.3	24.3
SMILES	HSF-1 act	LGR2 inh	TWEAK-Fn14 inh	HSF1 inh	LMP1 NFkB inh	TROY signal inh
CN1CCc2nc(SCc3ccc(Cl)cc3)c(C#N)c(-c3cccs3)c2C1	189.8*	28.7	.	155.5	.	.
O=C(N/N=C/c1ccncc1)c1cc2ccccc2cc1O	311.5*	-17.2	-0.9	239.9	-2.9	-8.6
COc1ccc2c3c([nH]c2c1)[C@H](CO)N(C(=O)CN1CCOCC1)CC31CCN(Cc2ccccc2)CC1	.	13.3	.	.	.	.
O=C(CNC(=O)c1ccc2c(c1)OCO2)N/N=C(Br)/C=C/c1ccccc1	65.8*	-5.4	21.0	34.3	15.8	-19.6
Cc1cc(NC(=O)C(C)C)ncc1NC(=O)c1cccc(F)c1	3.9	.	-9.2	1.7	-11.3	2.1
COc1ccc(-n2nnnc2S(=O)(=O)CC(=O)N2CCCCC2)cc1	.	98.9*	96.5*	.	61.1*	57.0*
O=C(C[C@H]1CC[C@@H](NC(=O)Nc2ccc3c(c2)OCO3)[C@H](CO)O1)NCCCN1CCOCC1	.	0.5	.	.	.	.
Nc1nnc(SCc2ccccc2Cl)s1	7.4	.	-11.8	2.8	-1.1	-27.4
Cc1oc2c(c(=O)c1C)C(=O)CC(c1ccccc1)C2 (stereo unspecified)	-5.6	.	-0.3	-2.9	1.7	3.7
O=C(Nc1ccc(N2CCOCC2)cc1)c1cnccn1	21.5	70.0*	80.9*	0.9	63.3*	60.1*
CO[C@@H]1CN(C)C(=O)c2cccc(C#N)c2OC[C@H]2O[C@H](CC[C@H]2OC)CCN(C)C(=O)[C@H]1C	.	26.5	.	.	.	.
CC=Cc1ccc2n(c1=O)C[C@@H]1[C@@H](CO)[C@H](C(=O)NCC)N(CCC(F)(F)F)[C@H]21 (mixture of isomers)	.	-4.3	.	.	.	.
CCc1ccc(NC(=S)Nc2ccc(S(=O)(=O)Nc3ncccn3)cc2)cc1	-50.6	-10.0	-23.8	-55.6*	-10.4	-8.3
Nc1cc2c3ccccc3ccc2c2ccccc12	.	85.7*	103.5*	.	-47.7	37.4
CC(=NNC(=S)N1CCN(C2CCCCCC2)CC1)c1ccccn1	.	-17.6	-7.6	.	16.0	-1.7
CO[C@H]1CN(C)C(=O)c2cc(NC(=O)c3cccc(F)c3)ccc2OC[C@@H](C)N(CC2CC2)C[C@H]1C	.	3.7	.	.	.	.
O=C(Nc1cccc(F)c1)N1CC(=O)N2[C@H](CO)[C@@H](c3ccc(-c4ccccc4F)cc3)[C@H]2C1	.	3.4	.	.	.	.
CCn1c(SC(C)C(=O)OC)nnc1-c1c[nH]c2ccccc12 (stereo unspecified)	-5.4	3.0	-0.6	3.0	75.1*	-2.1
Cc1ccc(C(=O)NC(=C(Cl)Cl)S(=O)(=O)c2ccc(C)cc2)cc1	27.9	-5.2	54.5*	20.5	-21.4	-34.9
COc1cccc(-c2ccc([C@@H]3[C@H](CO)N4C(=O)CN(C(=O)CN5CCOCC5)C[C@@H]34)cc2)c1	.	-3.1	.	.	.	.
C/C=C/c1ccc2c(c1)O[C@H](CN(C)C(=O)C1CC1)[C@@H](C)CN([C@H](C)CO)S2(=O)=O	.	3.5	.	.	.	.
COc1ccc(NC(=O)N(C)C[C@H]2Oc3c(NC(=O)C4CCOCC4)cccc3C(=O)N([C@@H](C)CO)C[C@@H]2C)cc1	.	2.3	.	.	.	.
CN(C)CC(=O)Nc1ccc2c(c1)[C@H]1C[C@H](CC(=O)NCc3ccccc3)O[C@H](CO)[C@H]1O2	.	-15.1	.	.	.	.
CC(=O)Nc1ccc2c(c1)C(=O)N(C)[C@@H]1CC[C@@H](CC(=O)NCc3ccccc3)O[C@@H]1CO2	.	-16.2	.	.	.	.
